The nature of assay [1]: Cell Viability - Jurkat (AID 426;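 active means dose-dependent loss of cell ATP signal giving a full or clear fitted curve, ranked by lower potency value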;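 further: potency means the concentration at half of the fitted maximal effect; cells exposed to compound for 40 hours at 37 °C before ATP read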). The note with it: qHTS. Put shortly:
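Seed 5000 Jurkat E6-1 cells/well; add compound; incubate 40 hr at 37 °C; add CellTiter-Glo; wait 20 min at room temperature; read luminescence. Fit concentration-response with Hill equation for AC50.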
Background: Quantitative high-throughput screening tests each substance at several concentrations.

Assay [2] is described as follows: Cell Viability - Hek293 (AID 427;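 active means compounds whose dose-response curve shows a full or clear partial loss of cell viability, called from curve shape rather than a numeric limit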;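 further: potency means the concentration at half of the fitted maximal effect; cells exposed to compound for 40 hours at 37 °C before reading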). The note with it: qHTS. Put shortly: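 qHTS, human embryonic kidney (adenovirus-transformed) cells; 40 hr cpd, 37 °C; CellTiter-Glo ATP luminescence. Norm: DMSO = 0, 100 uM tamoxifen = 100% inhibition. Hill-fit AC50.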
A short description of assay [3]: Cell Viability - N2a (AID 540).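 Further: cells exposed to compound for 40 h at 37 °C; plate controls were DMSO alone for no effect and tamoxifen control for full effect; nearly all actives have a fitted effect of over 45% in size.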 The note with it: N2a mouse neuroblastoma cell viability; at 92.2 µM (top of the series). Put shortly:
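First, 1500 N2a cells per well incubate 5 hr at 37 °C; next, compounds are added and incubated 40 hr at 37 °C; finally CellTiter-Glo is added and luminescence read after 20 min, with AC50 derived by Hill modeling.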

A short description of assay [4]: Cell Viability - H-4-II-E (AID 543).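 Further: cells exposed to compound for 40 hours; on the % scale 0 is the no-effect control and ±100 the full control effect; nearly all actives have a fitted effect of over 35% in size.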 The note with it: H-4-II-E rat hepatoma viability; series mostly up to 92.2 µM. Put shortly: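 Here, cytotoxicity is measured in the rat hepatoma line H-4-II-E as loss of intracellular ATP after 40 hr compound treatment, detected by luciferase luminescence.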
The nature of assay [5]: Cellular Toxicity (caspase-3) HepG2 (AID 654).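 Further: cells exposed to compound for 16 hours before reading.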 To be noted: HepG2 caspase-3 activation, luminescence, 0% = DMSO only, 100% = tamoxifen; series mostly up to 92.2 µM. In short, it runs like this:
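qHTS, HepG2, 1500 cells/well, complete medium; cpd 16 h 37 °C; Caspase-Glo 3/7, 20 min RT; lum. Norm: DMSO vs 100 uM tamoxifen; AC50 Hill fit.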

Assay [6] can be described thus: Cellular Toxicity (caspase-3) NIH 3T3 (AID 666).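 Further: caspase signal read after 16 h compound exposure; 0% = DMSO basal and 100% = 100 µM tamoxifen stimulation.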 To be noted: NIH 3T3 caspase-3 activation, apoptosis/toxicity, 0% DMSO, 100% is 100 µM tamoxifen; series mostly up to 92.2 µM. Put shortly: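 Concentration-response qHTS in NIH 3T3 mouse fibroblasts scores caspase-3/7 activation as rising luminescence after 16 hr compound exposure. Signals are scaled between DMSO-only and 100 uM tamoxifen.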

A short description of assay [7]: MultiTox-Fluor Cytotoxicity Assay - LYMP1-002 - Live Cells (AID 955).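 Further: cells exposed to compound for 16 hours; on the % scale 0 is the no-effect control and ±100 the full control effect.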 The note with it: LYMP1-002 lymphoblastoid live-cell protease fluorescence viability; series mostly up to 46.1 µM. In short, it runs like this:
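Cytotoxicity in the human lymphoblastoid line LYMP1-002 is measured as loss of live-cell protease activity after 16 h treatment in complete culture medium. AC50 is derived from Hill-equation fits of qHTS concentration-response data.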

Assay [8] is described as follows: MultiTox-Fluor Cytotoxicity Assay - LYMP1-003 - Live Cells (AID 962).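 Further: cells exposed to compound for 16 hours at 37 °C; 0% = DMSO only and full loss = 92 µM tetraoctylammonium bromide; cytotoxic hits lower the live-cell protease signal.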 To be noted: LYMP1-003 lymphoblastoid cells, MultiTox-Fluor live-cell protease fluorescence; series mostly up to 92.2 µM. In short, it runs like this: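 Cells plated at 2500 per well and incubated 5 hr; compounds added and incubated 16 hr at 37 C; MultiTox-Fluor reagent added for 60 min at room temperature; fluorescence of liberated AFC measured at 405/510 nm.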

A short description of assay [9]: Cell Viability - LYMP1-003 - Assay at 40 hr (AID 964). Further: on the % scale 0 is the no-effect control and ±100 the full control effect; nearly all actives have a fitted effect of over 60% in size. The note with it: LYMP1-003 lymphoblastoid viability; series mostly up to 92.2 µM. Put shortly: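 This qHTS cytotoxicity screen treats human lymphoblastoid cells (LYMP1-003) with compounds for 40 hr and quantifies cellular ATP via luciferase luminescence.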
Assay [10] is described as follows: Cell Viability - LYMP2-003 (AID 965).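 Further: cells exposed to compounds for 24 h before reading; 0% = DMSO only and full effect = 92 µM tetraoctylammonium bromide; nearly all actives have a fitted effect of over 50% in size.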 The note with it: LYMP2-003 lymphoblastoid cell viability; series mostly up to 92.2 µM. Put shortly:
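CellTiter-Glo luminescence (cellular ATP) after 24 h compound exposure at 37 C in complete medium; 2500 cells/well, 5 h settling beforehand. Concentration-response fitted to standard Hill equation for AC50. Tetraoctylammonium bromide served as positive control.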

The nature of assay [11]: Cell Viability - LYMP2-006 (AID 978).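 Further: cells exposed to compound for 24 hours; on the % scale 0 is the no-effect control and ±100 the full control effect; nearly all actives have a fitted effect of over 60% in size.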 The note with it: LYMP2-006 lymphoblastoid cell viability, qHTS; series mostly up to 92.2 µM. In short, it runs like this:
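qHTS, 1536-well; 2500 cells/well, 5 hr 37 C; cpd 24 hr 37 C; CellTiter-Glo 30 min RT; luminescence. Tetraoctylammonium bromide pos. ctrl. AC50 via Hill eqn.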

A short description of assay [12]: Cell Viability - LYMP2-008 (AID 980). Further: on the % scale 0 is the no-effect control and ±100 the full control effect; nearly all actives have a fitted effect of over 60% in size. To be noted: LYMP2-008 lymphoblastoid cell viability, qHTS; series mostly up to 92.2 µM. Put shortly: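 Acute cytotoxicity is scored as concentration-dependent loss of cellular ATP in a human lymphoblastoid line after 24 hr treatment at 37 C. ATP is quantified by luciferase luminescence.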
Assay [13] can be described thus: Cell Viability - LYMP2-026 (AID 989). Further: on the % scale 0 is the no-effect control and ±100 the full control effect; nearly all actives have a fitted effect of over 50% in size. The note with it: LYMP2-026 lymphoblastoid cell viability, qHTS; series mostly up to 92.2 µM. Put shortly:
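Concentration-dependent loss of intracellular ATP in human lymphoblastoid cells after 24 hr at 37 C, quantified by luciferase luminescence. AC50 derived from standard Hill equation.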

The nature of assay [14]: Cell Viability - LYMP1-002 - Assay at 24 hr (AID 993). Further: on the % scale 0 is the no-effect control and ±100 the full control effect. The note with it: LYMP1-002 lymphoblastoid cells viability; series mostly up to 92.2 µM. In short, it runs like this:
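qHTS, LYMP1-002 lymphoblastoid, 24 h cpd, 37 C, CellTiter-Glo ATP luminescence; AC50 via Hill eq.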

The nature of assay [15]: Cell Viability - LYMP1-002 - Assay at 40 hr (AID 994).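 Further: 0% = DMSO only and full inhibition = 92 µM tetraoctylammonium bromide; nearly all actives have a fitted effect of over 60% in size.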 To be noted: LYMP1-002 lymphoblastoid cell viability; series mostly up to 92.2 µM. In short, it runs like this:
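Viability in the human lymphoblastoid line was measured as intracellular ATP via CellTiter-Glo after 40 hr compound exposure. Tetraoctylammonium bromide served as positive control.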

Assay [16] in a line: qHTS assay for small molecule agonists of retinoid X receptor alpha signaling (AID 588544). The note with it: HEK293T RXRa-UAS-bla, beta-lactamase reporter, 18 h; 530 nm emission.
Assay [17] is described as follows: qHTS assay for small molecule disruptors of the mitochondrial membrane potential - 5 hr assay (AID 651755; calls by dose curve; further: on the % scale 0 is the no-effect control and ±100 the full control effect; nearly all actives have a fitted effect of over 40% in size). To be noted: JC-1-type ratio dye; series mostly up to 92.2 µM. In short, it runs like this:
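HepG2 cells, attached overnight at 37C, were exposed to compound or DMSO for 5 hr at 37C, 5% CO2. Mito-MPS dye was then added for 30 min, and fluorescence read at 490/535 nm (monomers) and 540/590 nm (aggregates).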

For assay [18], the target named is Tumor necrosis factor (Homo sapiens) (UniProt P01375). Briefly: qHTS assay to identify small molecules that stimulate Tumor Necrosis Factor-alpha (TNF-alpha) secretion (AID 651757; active means well fitted curve in the direction sought with a large enough effect in the signal ratio; the % refers to the signal ratio; further: 0% is about no effect). The note with it: Human cells, HTRF 665/615 ratio; series mostly up to 92.2 µM. In short, it runs like this: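 Secreted TNF-alpha from compound-treated THP-1 cells (17 hrs, 37 C) was quantified with a homogeneous time-resolved fluorescence antibody assay.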

In assay [19] the target is Peroxisome proliferator-activated receptor alpha (Homo sapiens) (UniProt Q07869). Briefly: qHTS assay for small molecule agonists of the peroxisome proliferator-activated receptor alpha (PPARalpha) signaling pathway (AID 651778). Further: % of control where 0% means no effect. To be noted: PathHunter PPARalpha complementation, chemiluminescence, 6 h; stronger effect = higher value. Put shortly: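 Cells plated at 2,000/well and held overnight at 37 C, 5% CO2, then compound added by pin tool for 6 hr; after PathHunter detection reagent and 60 min at room temperature, chemiluminescence from enzyme complementation was read.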

Assay [20] can be described thus: qHTS assay for small molecule agonists of the antioxidant response element (ARE) signaling pathway measured by Nrf2-dependant transcriptional activity (AID 720636; active means well fitted curve in the direction sought with a large enough effect in the repeat runs; an effect the other way counts as inactive or inconclusive;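 further: HepG2 cells with an ARE-driven luciferase reporter; % of control where 0% means no effect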). The note with it: ARE-luc HepG2, Nrf2 luciferase reporter, 16 h; series mostly up to 92.4 µM. In short, it runs like this:
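ONE-Glo luminescence, read 30 min after reagent addition at room temperature, reflected ARE reporter activity in HepG2 cells that had been incubated with compound for 16 hr at 37 C in 1% dialyzed FBS.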

Several values for one entry are separate records, joined by “and”; a condition that tells them apart may be missing. Identical values can stand only once. Records with an inconclusive call do not appear. Activity calls are given as the source filed them. Unless noted, the call rests on the fitted dose curve; in most records, active means well fitted curve in the direction sought with a large enough effect; inconclusive means small, poorly fitted or top-dose-only effect, or another doubt; inactive means no such curve, though single readings can be large; an effect the other way counts as inactive or inconclusive.

Chain of Peroxisome proliferator-activated receptor alpha (Homo sapiens) (Q07869 whole entry, looked up): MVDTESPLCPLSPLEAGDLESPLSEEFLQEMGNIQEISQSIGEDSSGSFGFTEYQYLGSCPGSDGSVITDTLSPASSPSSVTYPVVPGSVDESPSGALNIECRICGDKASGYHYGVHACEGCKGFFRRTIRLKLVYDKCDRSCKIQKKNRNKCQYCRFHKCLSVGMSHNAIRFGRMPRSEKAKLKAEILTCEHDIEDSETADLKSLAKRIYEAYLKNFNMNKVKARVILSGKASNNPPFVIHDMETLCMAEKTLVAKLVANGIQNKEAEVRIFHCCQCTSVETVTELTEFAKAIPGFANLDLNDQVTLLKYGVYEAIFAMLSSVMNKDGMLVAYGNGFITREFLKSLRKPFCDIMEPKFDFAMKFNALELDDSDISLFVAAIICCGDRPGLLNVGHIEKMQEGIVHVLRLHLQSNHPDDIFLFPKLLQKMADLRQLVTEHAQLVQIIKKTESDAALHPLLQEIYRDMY
Chain of Tumor necrosis factor (Homo sapiens) (P01375 whole entry, looked up): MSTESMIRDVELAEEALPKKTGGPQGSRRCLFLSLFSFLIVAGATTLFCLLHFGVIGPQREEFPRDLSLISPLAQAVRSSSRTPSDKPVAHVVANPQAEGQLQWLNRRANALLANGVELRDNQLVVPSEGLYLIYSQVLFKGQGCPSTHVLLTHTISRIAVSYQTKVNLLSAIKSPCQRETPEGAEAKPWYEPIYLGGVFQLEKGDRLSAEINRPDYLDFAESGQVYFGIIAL

On to `OCC(Br)CBr` (centres undefined), for which the Potency in assay [1] and in assay [2] was > 92 µM (inactive) throughout. Further, the activity change, negative = cytotoxicity in assay [3] was -8.1% (inactive). The Potency result in assay [4], in [8], in [9], in assay [10], in assay [11] and in assay [12] was “inactive” throughout. Moreover, the Potency entry in [13], in [14], in assay [15] and in [17] was “inactive” each time. The molecule was classed as inactive in [5], in assay [6], in assay [7], in [18] and in assay [20]. Further, the max response in assay [16] is -16%; in [19], -5.97% (inactive).

For `O=C=NC1CCCCC1`, the Potency in [1] and in assay [2] was > 92 µM (inactive) each time. Besides, the activity change, negative = cytotoxicity in assay [3] was -6.26% (inactive) and 7.73% (inactive). Also, the Potency result in [4], in assay [8], in [9], in assay [10], in assay [11] and in assay [12] was “inactive” throughout. Besides, the Potency entry in assay [13], in [14], in [15] and in [17] was “inactive” each time. Further, the result in assay [5], in assay [6], in assay [7], in assay [18] and in [20] was inactive. Besides, the max response was -3.28% and -9.66% in assay [16]; 0.341% (inactive) and -3.39% (inactive) in [19].

As to `N#CCCCl`, the Potency in assay [1] and in [2] was > 92 µM (inactive) in each case. Moreover, in assay [3], the activity change, negative = cytotoxicity was -2.76% (inactive) and -3.85% (inactive). In addition, the Potency result in assay [4], in assay [8], in assay [9], in assay [10], in assay [11] and in assay [12] was “inactive” each time. In addition, the Potency result in assay [13], in [14], in assay [15] and in assay [17] was “inactive” in each case. Moreover, the molecule was classed as inactive in [5], in assay [6], in assay [7], in assay [18] and in [20]. The max response was 5.05% and -2.32% in assay [16]; -3.2% (inactive) and -4.12% (inactive) in [19].

Take `Clc1nc(Cl)nc(Cl)n1`: the Potency in assay [1] and in assay [2] was > 92 µM (inactive) in each case. In addition, in assay [3], the activity change, negative = cytotoxicity is -4.85% (inactive). The Potency entry in assay [4], in assay [8], in [9], in assay [10], in [11] and in assay [12] was “inactive” each time. In addition, the Potency result in assay [13], in assay [14], in [15] and in assay [17] was “inactive” each time. For the same molecule, the molecule was classed as inactive in assay [5], in assay [6], in [7], in [18] and in [20]. The max response was 5.45% and -4.64% in assay [16]; -5.93% (inactive) and -1.12% (inactive) in assay [19].

On to `CCOP(=S)(OCC)Oc1ccc([N+](=O)[O-])cc1`, for which the Potency in assay [1] and in [2] was > 92 µM (inactive) each time. In addition, the Potency entry in [4], in assay [8], in assay [9], in assay [10], in assay [11] and in [12] was “inactive” throughout. The Potency result in assay [13], in assay [14], in assay [15] and in assay [17] was “inactive” in each case. Moreover, the result in assay [5], in assay [6], in [7], in [18] and in assay [20] was inactive. Further, the max response in assay [16] is -6.89% and 6.11%; in [19] it was -0.408% (inactive) and 4.67% (inactive) and -3.29% (inactive).

For `Nc1c(Cl)c(Cl)nc(C(=O)O)c1Cl`, the Potency in [1] and in assay [2] was > 92 µM (inactive) throughout. In assay [3], the activity change, negative = cytotoxicity was -4.43% (inactive). The Potency result in assay [4], in [8], in [9], in [10], in [11] and in assay [12] was “inactive” throughout. Further, the Potency result in assay [13], in assay [14], in [15] and in assay [17] was “inactive” each time. Moreover, the outcome in assay [5], in assay [6], in [7], in assay [18] and in assay [20] was inactive. Moreover, the max response in assay [16] was 27.1%; in assay [19] it was 0.0872% (inactive) and -2.27% (inactive) and -1.09% (inactive).
